This is a sample that favours compounds with a hit; in the whole collection about 9.4% have one here.
SMN2 splice up: SMN2 splice variant enhancement | HEK293 SMN2-luciferase splicing reporter, luminescence, 30-36 h | Potency, µM (series often up to 46.1 µM), for inactives: top-dose activity change, positive = activation, hits mostly activators | actives 2.8% (n = 210,000); further: % of control where 0% means no effect; nearly all actives have a fitted effect of over 55% in size
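qHTS luciferase splicing reporter: luminescence rises when SMN2 exon 7 is included in transfected HEK293 cells. Compound exposure lasted 30-36 h at 37C, with 4.5 mM final sodium butyrate as control, followed by a ONE-Glo read.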
Rab9 promoter act: Rab9 promoter activation; Huh7 Rab9 promoter-luciferase reporter, luminescence, 24 h; actives 2.8% (n = 320,000); AID 485297; Potency, µM (top dose mostly 9.22 µM), for the others: top-dose activation, negative = inhibition, most hits filed as activators; further: % of control where 0% means no effect; nearly all actives have a fitted effect of over 60% in size
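Using Huh7 cells stably transfected with Rab9 promoter–luciferase, compounds were incubated 24 h at 37 °C, 5% CO2; luciferase luminescence was read 10 min after reagent addition.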
ELG1 repair inh: inhibitors of ELG1-dependent DNA repair in HEK293T cells | HEK293T ELG1-luciferase reporter, luminescence, 16 h; DNA damage induced by 5-fluorouridine | Potency, µM (highest dose often 46.1 µM), inactives show top-dose activity change, negative = inhibition, actives largely listed as inhibitors | actives 2.3% (n = 330,000) | AID 504467; further: on the % scale 0 is the no-effect control and ±100 the full control effect; nearly all actives have a fitted effect of over 55% in size
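Quantitative HTS, concentration-response format. 2,000 cells/well co-treated with 5-fluorouridine and compound, 16 hr in 5% CO2 at 37 °C; ONE-Glo luminescence read after 30 min.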
NPC1 promoter act: NPC1 promoter activation. Huh7 NPC1 promoter luciferase reporter, 24 h. Potency, µM (series often up to 9.22 µM), for the others: at the highest dose activation, actives largely listed as activators. actives 2.4% (n = 320,000); further: % of control where 0% means no effect; nearly all actives have a fitted effect of over 60% in size
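Huh7 cells stably carrying NPC1 promoter–luciferase, plated in Opti-MEM with 10% FBS for 2 h, were exposed to compound in DMSO for 24 h at 37 °C; luciferase reagent was added for 10 min and luminescence read.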
FLuc counter: counter-screen for miR-21 project: firefly luciferase inhibitors or activators; purified FLuc, Km substrates, luminescence inhibition; Potency, µM (series often up to 57.5 µM), inactives show top-dose activity change, negative = inhibition, actives largely listed as inhibitors; P08659; actives 6.9% (n = 360,000);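 further: plate controls were vehicle for no effect and reference inhibitor for full effect; nearly all actives have a fitted effect of over 55% in size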
Target sequence (P08659 whole entry, looked up): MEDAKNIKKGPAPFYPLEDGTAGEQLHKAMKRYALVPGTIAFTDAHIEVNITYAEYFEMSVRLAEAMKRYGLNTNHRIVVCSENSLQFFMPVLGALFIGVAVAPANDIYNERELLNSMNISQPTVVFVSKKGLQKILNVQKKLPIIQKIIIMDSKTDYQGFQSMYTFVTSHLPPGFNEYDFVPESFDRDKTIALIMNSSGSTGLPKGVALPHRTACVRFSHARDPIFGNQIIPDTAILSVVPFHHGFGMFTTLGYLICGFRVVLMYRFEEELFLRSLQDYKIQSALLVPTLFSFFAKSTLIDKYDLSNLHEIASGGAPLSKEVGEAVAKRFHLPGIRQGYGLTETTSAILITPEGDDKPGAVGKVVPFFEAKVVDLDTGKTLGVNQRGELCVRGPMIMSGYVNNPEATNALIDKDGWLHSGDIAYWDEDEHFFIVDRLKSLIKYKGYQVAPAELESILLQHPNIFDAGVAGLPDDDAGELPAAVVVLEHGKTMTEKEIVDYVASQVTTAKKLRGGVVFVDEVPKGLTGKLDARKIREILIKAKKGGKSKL
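Purified P. pyralis luciferase, 10 nM final, with Km-level 10 uM D-luciferin and 10 uM ATP in 50 mM Tris acetate pH 7.5, 10 mM Mg acetate, 0.01% Tween-20, 0.05% BSA; 6-point qHTS titration about 60 µM downward; luminescence read.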
ELG1 genotoxic: induces genotoxicity in HEK293T cells with luciferase-tagged ELG1; HEK293T ELG1-luciferase reporter, luminescence, 16 h; Potency, µM (series often up to 46 µM), for the others: top-dose activity change, positive = activation, actives largely listed as activators; actives 1.3% (n = 330,000); further: % of control where 0% means no effect; nearly all actives have a fitted effect of over 60% in size
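ELG1-luciferase HEK293T cells, 2,000/well; compound pinned in; 16 hr, 37 °C, 5% CO2; ONE-Glo, 30 min RT; luminescence on CCD imager.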
* marks the source's active call; other numbers are inactive results; ? = inconclusive; / = no result given; [ ] = remark or other dose. The call rests on the fitted dose curve; in most records, active means well fitted curve in the direction sought with a large enough effect; inconclusive means small, poorly fitted or top-dose-only effect, or another doubt; inactive means no such curve, though single readings can be large; an effect the other way counts as inactive or inconclusive. Potency means the concentration at half of the fitted maximal effect.

SMILES | SMN2 splice up | Rab9 promoter act | ELG1 repair inh | NPC1 promoter act | FLuc counter | ELG1 genotoxic
Nc1[nH]c(=S)[nH]c(=O)c1N=Nc1c(Br)cc(S(N)(=O)=O)cc1Br | -3.0%[9.22 µM] | / | / | / | / | /
Cc1ccc(NC(=O)C2CCN(c3nc4ccccc4nc3C(F)(F)F)CC2)cc1F | / | / | / | / | 6.6% | /
O=[N+]([O-])c1ccc(/C=N/Nc2nc(N3CCCCC3)nc(N3CCCCC3)n2)cc1 | / | -13.3% | -27.8% | -9.4% | -4.8% | -3.4%
O=C1CC(Cc2ccc(Cl)cc2)C(=O)N1c1ccccn1 (stereo unspecified) | 31.6µM* | -2.0% | 13.0% | -2.6% | -1.9% | 4.0%
CN(Cc1cccc2ccccc12)Cc1cccc2ccccc12 | -8.9%[9.22 µM] | / | / | / | / | /
O=C(N/N=C/c1ccc(O)c(O)c1)N/N=C/c1ccc(O)c(O)c1 | / | -13.8% | ? | 0.0% | 5.36µM* | 7.3%
O=C1CCCC1C(=O)Nc1ccc2ccccc2c1 (stereo unspecified) | / | 14.5% | ? | 16.2% | 16.9µM* | 10.9%
CCOc1ccccc1NC(=O)N1CCN(S(=O)(=O)c2ccc3c(ccn3C)c2)CC1 | -13.0% | / | / | / | 3.3% | /
CCOC(=O)Cn1cnc2c(cnn2-c2ccc(Cl)cc2)c1=O | / | ? | ? | 20.8% | ? | 3.1%
CCOc1cccc(C(=O)N/N=C/c2ccoc2)c1 | / | 0.7% | ? | -3.7% | 13.5µM* | ?
CCCCn1cnc2c(oc3nc4c(cc32)CCCC4)c1=O | / | 0.562µM* | ? | 0.631µM* | 6.01µM* | ?
CC(=O)Nc1ccc(-c2csc(-c3cccnc3)n2)cc1 | / | ? | ? | 2.82µM* | 7.57µM* | 6.51µM*
CC(C)COc1ccc(-c2nnn(CC(=O)N3CCCC3)n2)cc1 | 8.5% | 19.6% | ? | 17.9% | 12µM* | ?
O=C(NCCCN1CCN(c2ccccc2)CC1)c1nnc(Cc2c(F)cccc2Cl)o1 | -16.4% | / | / | / | -1.7% | /
O=C(NCC1CCCO1)c1cnn2c(C(F)F)cc(C3CC3)nc12 (stereo unspecified) | / | -1.9% | 6.5% | -0.2% | -3.2% | 2.6%
C=CCSc1cc(C)nc2c(-c3ccccc3)cnn12 | / | 3.55µM* | ? | 21.1% | 3.38µM* | ?
CCCCN(CCCC)CCNC(=O)Cn1nc(CC)n2c(cc3sccc32)c1=O | 6.1% | / | / | / | -3.4% | /
CCCC[C@@H]1C[C@H]1C(NC(=O)c1cccnc1)c1ccc(-c2ccccc2)cc1 (stereo partly specified) | 9.1% | / | / | / | / | /
CCC1CCCCN1C(=O)CSc1nnc(-c2ccco2)o1 (stereo unspecified) | ? | 3.16µM* | ? | ? | 15.1µM* | ?
COc1ccc(C(=O)Nc2nc3c(s2)CCCC3)cc1Cl | / | / | / | / | 2.39µM* | /
O=C(Cn1cnc2onc(-c3ccc(F)cc3)c2c1=O)N1CCN(c2ccc(F)cc2)CC1 | / | / | / | / | 2.3% | /
Cc1cccc(NC(=O)c2ccc(S(=O)(=O)NCc3cccnc3)cc2)c1 | / | -1.1% | 14.6µM* | 0.9% | 3.0% | -18.9%
COCCNc1c(-c2cc3ccc(C)c(C)c3[nH]c2=O)nc2ccccn12 | / | 0.708µM* | ? | 2.51µM* | 3.38µM* | ?
COc1ccc(C2NC(=O)C(C#N)=C(S)N2c2ccc(C)cc2)cc1OC (stereo unspecified) | 16.9% | -1.6% | ? | -0.6% | 19µM* | 1.6%
COCCn1c(C)cc(O)c(C(c2ccccc2OC)N2CCN(c3ccccc3)CC2)c1=O (stereo unspecified) | / | / | / | / | 1.2% | /
SMILES | SMN2 splice up | Rab9 promoter act | ELG1 repair inh | NPC1 promoter act | FLuc counter | ELG1 genotoxic
COc1cccc(Nc2nc3ccccc3nc2NS(=O)(=O)c2ccc(NC(C)=O)cc2)c1 | / | -5.0% | 19.8% | -3.3% | 23.9µM* | 15.9%
COC(=O)c1ccccc1NC(=S)N(Cc1ccc2c(c1)OCO2)Cc1cc2ccc(C)cc2[nH]c1=O | -24.0% | -1.0% | 5.8µM* | -3.6% | 1.6% | -4.8%
O=C1C(Nc2cccc(O)c2)=C(N2CCCCC2)C(=O)c2ccccc21 | -30.2% | -35.8% | 13µM* | -24.1% | ? | -15.1%
O=c1[nH]nc(-c2ccccc2)c2ccccc12 | / | 0.9% | ? | 1.0% | -2.0% | -9.8%
O=C(Nc1cccc(Br)c1)c1ccc(CSc2ccccc2)cc1 | -7.8% | 13.9% | ? | 16.8% | 12µM* | 5.2%
COc1ccc(CC(=O)Nc2sc3c(c2C(=O)Nc2ccc(C)cc2)CCCCC3)cc1 | -12.8% | / | / | / | -0.3% | /
O=C(NCc1ccc(-c2nc3ccccc3s2)cc1)c1ccc(Br)o1 | -20.7%[1.84 µM] | 23.6% | ? | 14.4% | 10.7µM* | ?
Cc1ccc(/C=N/NC(=O)c2c[nH]c3ccccc23)o1 | -4.2% | 26.8% | 7.2% | 21.9% | 23.9µM* | 3.4%
Cc1ccc(C(=O)N2CCN(c3ccc(NC(=S)NC(=O)Cc4ccccc4)cc3)CC2)cc1 | -34.4% | -7.6% | 0.0% | -5.5% | -1.1% | -1.4%
CC(=O)N1c2ccc(S(=O)(=O)N3CCC(C(=O)NCc4ccccc4Cl)CC3)cc2CC1C (stereo unspecified) | / | -2.7% | 23.1µM* | -2.8% | -0.3% | -0.9%[9.26 µM]
CN(C)/N=C/C=C1\CCC/C(=C/c2cccs2)C1=O | / | 3.16µM* | ? | ? | 0.849µM* | ?
COc1ccccc1NC(=O)CSc1nc2ccccc2c(=O)n1CC1CCCO1 (stereo unspecified) | / | 4.6% | -6.2% | -1.0% | -0.6% | 0.8%
CCCCCCn1cnc2c(oc3nc4c(cc32)CCCC4)c1=O | 11.2µM* | 3.16µM* | ? | ? | ? | 13.9%
Cc1ccc(NC(=O)c2cc(-n3cnnc3)ccc2Cl)c(C)c1 | -15.5% | 2.4% | -12.6% | 1.5% | -1.4% | 0.9%
O=S(=O)(c1cc(Br)ccc1Br)N1CCCCCC1 | / | -3.4% | 13.8% | -5.6% | -5.3% | -1.0%
O=C(CSc1nnc(Nc2ccccc2)s1)NC1CC1 | / | -0.4% | 20.6% | 0.3% | ? | 4.6%
NS(=O)(=O)c1cccc(NC(=O)CCSc2ccccc2Cl)c1 | ? | ? | ? | ? | 16.9µM* | ?

Assay outcomes: PubChem BioAssay, National Center for Advancing Translational Sciences (NCATS)
